Tests used:
Assay in all cases: PBM binding z-score (relative to random genomic background probes); higher = stronger binding; sequences stand for … in GC…GCGATTGACAGCGTAGAATGAAGG
[1] = system: RARb homodimer (NR concentration 270 nM)
Outline: (§1)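 On custom Agilent 4×180K arrays, double-stranded probes with 34-nt variable regions carried direct-repeat seeds, single-nucleotide variants, half-site ablations or random human genomic background. Ligand-free nuclear receptor dimers were applied for 1 h, and binding was read with antibodies against each partner (one per run). Binding z-scores come from regression-normalized fluorescence, with the random background probes as reference.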

[2] = system: RARg:RXRa (NR concentration 270 nM, RXRa partner concentration 90 nM)
Outline: as §1

[3] = system: RARg homodimer (NR concentration 270 nM)
Outline: as §1

[4] = system: RXRa DBDmut IVT, anti-RXR (DBD mutation: RXRa K156A/R161A, NR concentration 90 nM)
Outline: as §1

[5] = system: RXRa homodimer (NR concentration 180 nM)
Outline: as §1

[6] = system: THRa:RXRa (NR concentration 90 nM, RXRa partner concentration 90 nM)
Outline: as §1

[7] = system: THRa homodimer (NR concentration 90 nM)
Outline: as §1

[8] = system: VDR homodimer (NR concentration 270 nM)
Outline: as §1

| Sequence | PBM binding z-score [1] | PBM binding z-score [2] | PBM binding z-score [3] | PBM binding z-score [4] | PBM binding z-score [5] | PBM binding z-score [6] | PBM binding z-score [7] | PBM binding z-score [8] |
| --- | --- | --- | --- | --- | --- | --- | --- | --- |
| GGTACGAGGGCATTCGAGTTGATAGCATGGCGAT | 0.849 | 1.06 | 1.61 | 3.01 | 0.971 | 3.28 | -0.337 | 3.68 |
| CGTCCAAGGTCAATGCTAGGTCTGTGAAAGCATT | 3.89 | 5.81 | 6.03 | 3.79 | 4.4 | 3.78 | 2.25 | 2.69 |
| GCTGCTAGGTCAACTGATGGTCCGCTAAAGCTCG | 3.41 | 4.2 | 5.3 | 1.53 | 2.8 | 2.73 | 1.26 | 0.106 |
| TCGAGTAGGTTAGGGGCAGTCAGAATGGCGTCGA | 1.27 | 0.245 | 0.258 | 0.0348 | 0.203 | 0.742 | 0.229 | 0.0516 |
| CTTGAAAGGTCGTGCTCAGGTGAGTATACCAAAC | 2.75 | 5.02 | 3.64 | 2.21 | 5.06 | 4.21 | 0.803 | 1.03 |
| GCGACTGGCGCAAAGCAGGTTACCATAAGGTTGG | -0.0806 | -0.27 | -0.774 | -0.791 | -0.0574 | 0.636 | -0.543 | -0.861 |
| CCGACTGGGGCAAGGTTACCTTAACGCACAGCCA | 1.27 | 0.881 | 1.11 | -0.49 | 1.1 | 2.07 | 1.66 | -0.391 |
| CCTGGCAGGCCAATCTGGGTCACTCAAGGCTTGA | 2.28 | 1.11 | 1.5 | -0.376 | 0.545 | 3.8 | 0.481 | -0.15 |
| TCTAGCAGGCCAGAGAGTCACTCAAGAGGTACGG | -0.56 | -0.0784 | -0.0814 | -0.229 | 0.33 | -0.304 | -1.31 | -0.865 |
| CTACGAAGGTGAACAAGGTCGTTGATTACTATTC | 2.4 | 2.2 | 1.98 | 1.51 | 2.21 | 2.91 | 1.08 | 2.46 |
| CGTCAAAGTTCAACTAAGGAAACGTAAAGCACGC | 3.66 | 5.97 | 6.45 | 4.6 | 4.94 | 4.5 | 0.0826 | 3.88 |
| CGTCCAAGGTCAATGCTAGGTCAGTGAAAGCATT | 4.88 | 7.68 | 6.83 | 3.85 | 5.28 | 4.31 | 2.74 | 3.1 |
| TCTAGTTGGTCACGGTGGTCACACACGACGGGTA | 1.58 | 1.53 | 1.77 | 0.312 | 0.842 | 0.234 | 0.0512 | -0.372 |
| CAAACTAGGTCAAAGGCCAAAGTCGAGCCAACCA | 3.34 | 5.06 | 4.83 | 1.8 | 4.98 | 3.05 | 0.429 | 0.659 |
| CCTAATGGGCCAAAAAGGTCATTGATGCCGATAA | 4.33 | 4.34 | 4.05 | 1.29 | 4.45 | 3.03 | 0.29 | 2.59 |
| TATACAGGGTCAAAGGCCAGAATACGAATGTCGA | 3.2 | 5.71 | 5.1 | 2.7 | 6.99 | 3.41 | 0.697 | 2.6 |
| ACTACCAGGCCAAGGGTCACTCAAGATTAGTCCG | 4.07 | 4.15 | 3.87 | 0.629 | 4.2 | 3.3 | 1.15 | 2.13 |
| TAGCCTAGATCAGATCGGGCCAGTATACGCTATA | -1.29 | -0.519 | -0.508 | -1.09 | -0.577 | 0.52 | -1.58 | -1.04 |
| CCGACTGGGGCAAAGGTTAGCATACTCAGTACGA | 1.56 | 2.76 | 1.55 | 0.057 | 2.79 | 0.962 | -0.171 | -0.381 |
| GGAACGAGGGCAAGTTGATAGCGGAGTTTGATGG | 1.43 | 1.28 | 1.74 | 2.31 | 0.823 | 1.13 | 0.118 | 1.73 |
| TCTTTTAGTTGATTAGGGCAACCGAAACAGCGGA | 1.02 | 1.27 | 1.12 | 1.2 | 0.836 | 1.07 | 0.745 | 0.435 |
| TCTCGGTGGACACGAAGGTCAGAGCTTTCCAGAG | 3.04 | 2.19 | 1.97 | 0.131 | 1.55 | 1.39 | -0.0519 | -0.0711 |
| CCTACTGGGCCACGCAAGGTCATTGATTCAGTGA | 3.66 | 3.09 | 2.61 | 0.396 | 2.62 | 4.54 | 2.64 | 2.93 |
| ATACCCAGGTGATCGTGAGGTCGTTGATACTAAC | 2 | 1.49 | 0.63 | 0.432 | 1.39 | 3.14 | 2.72 | 2.52 |
| ACAGACAGGTGAGTGAAGGTGACTCAGCTGGACG | 0.821 | 0.36 | 0.791 | -0.543 | 0.523 | 2 | -0.223 | -0.311 |
| CCTAGCAGACCAGGGTCACTCAAGCATTTCGCTT | 2.68 | 2.86 | 1.84 | 0.63 | 3.24 | 2.75 | 0.798 | 1.37 |
| CCTACTGGGCCAAAAAGCTCATTGATGCCGATAA | -0.842 | -0.596 | -0.419 | -0.369 | -0.638 | -0.815 | -0.619 | -0.487 |
| TCATATAGTTAATACAGGTGAAAGTCGGCATCTA | 0.692 | 0.857 | 0.789 | 2.12 | 1.2 | 1.02 | 0.515 | 0.657 |

Reference: the supplement of paper PMC6555819
